Activity calls are given as the source filed them.
Assays:
Albumin (Bos taurus) = Albumin (Bos taurus) (UniProt P02769); assay: compounds binding labelled BSA control protein – biochemical, small-molecule microarray, Alexa647 label, 635/667 nm fluorescence, artefact control for SMM control protein annotation, profiling panel (AID 1118); details: BSA-A647 binding, fluorescence 635 nm, higher = more signal;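 further: score merges 667 nm emission intensity and signal-to-noise per printed compound spot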
[1] = probe aXIP binding to arrayed compounds – biochemical, NeuroSMM set, 635/667 nm fluorescence, primary screen (AID 1119); details: small-molecule microarray, higher = more signal, called active from +8 up or from −8 down;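 further: probe is the protein aXip251-270 applied at 1 µg/mL to compound-printed slides; binding of probe to printed compounds measured as 667 nm fluorescence plus signal to noise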
[2] = probe aNOTCH3 binding on compound microarray – biochemical, small-molecule microarray, 635/667 nm fluorescence, primary screen (AID 1120); details: higher = more signal;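 further: probe is a biotin-tagged antibody raised against NOTCH3 rather than NOTCH3 protein; score merges spot fluorescence near 667 nm with spot signal to noise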
[3] = probe aNOTCH2 binding on compound microarray – biochemical, small-molecule microarray, 635/667 nm fluorescence, primary screen (AID 1121); details: higher = more signal;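 further: score merges feature fluorescence read at 667 nm with its signal to noise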
[4] = biological target: Carbonic anhydrase 2 (Homo sapiens) (UniProt P00918); assay: compounds binding carbonic anhydrase 2 – biochemical, small-molecule microarray, Alexa647-labelled CAII, profiling panel (AID 1122); details: CAII-A647 binding fluorescence, higher = more signal
[5] = COS7 lysate on small-molecule microarray, probe aHis, 635 nm (AID 1123); details: COS7 cell lysate, fluorescence, higher = more signal;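 further: z-score combines 667nm fluorescence intensity with signal-to-noise per printed compound spot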
[6] = probe aLAP1 signal on lysate-treated microarray – cell lysate, small-molecule microarray, COS7 lysate, primary screen (AID 1124); details: probe aLAP1, fluorescence, higher = more signal;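 further: lysate comes from COS7 cells expressing LAP1 and is applied at 0.3 µg/mL; score merges spot fluorescence near 667 nm with signal-to-noise over triplicate slides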
Sam68 (KHDRBS1) = assay: compounds binding KHDRBS1 protein – biochemical, small-molecule microarray, 635 nm fluorescence, primary screen (AID 1125); details: higher = more signal;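 further: score merges 667 nm channel intensity with signal to noise over triplicate slides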
[7] = tested on: Chordin-like protein 2 (CHRDL2); assay: compounds binding chordin-like 2 – biochemical, small-molecule microarray, 635 nm fluorescence, primary screen (AID 1126); details: fluorescence 635 nm, higher = more signal;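 further: printed compound slides probed with Chrdl2 protein at 4 µg/mL for 1 h at 4 C; score merges 667 nm emission intensity with signal to noise over three replicate slides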
[8] = biological target: Concanavalin-A (Canavalia ensiformis) (UniProt P02866); assay: compounds binding concanavalin A lectin – biochemical, small-molecule microarray, Alexa647 label, 635 nm, artefact control for SMM control protein annotation, primary screen (AID 1127); details: ConA-A647 binding fluorescence, higher = more signal;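 further: z combines 667 nm emission intensity with signal-to-noise across three replicate slides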
[9] = compounds binding Alexa647 anti-His antibody – biochemical, small-molecule microarray, 635 nm fluorescence, artefact control for SMM control protein annotation, primary screen (AID 1128); details: higher = more signal;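 further: score merges feature fluorescence with signal-to-noise for each printed compound spot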
[10] = tested on: Human papillomavirus type 1a E7 protein (residues 1-88); assay: HPV1a E7 small-molecule binders, primary screen, biochemical, small-molecule microarray, residues 1-88, 635 nm (AID 1129); details: small-molecule microarray binding, fluorescence 635 nm; higher = more signal
[11] = biological target: Focal adhesion kinase 1 (Homo sapiens) (UniProt Q05397); assay: PTK2 protein binding on printed compound slides – biochemical, small-molecule microarray, 635/667 nm fluorescence, BSA, DTT, primary screen (AID 1130); details: 635 nm fluorescence, higher = more signal;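 further: composite of spot emission at 667 nm and signal to noise over triplicate slides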
[12] = tested on: Fibrinogen (Alexa647-labelled); assay: Alexa647-fibrinogen binding to printed small molecules – biochemical, small-molecule microarray, 635/667 nm fluorescence, artefact control for SMM control-protein annotation, profiling panel (AID 1131); details: fibrinogen-A647 binding fluorescence, higher = more signal;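 further: z-score merges 667 nm fluorescence with per-spot signal-to-noise over triplicate slides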
[13] = biological target: Follistatin (Homo sapiens) (UniProt P19883); assay: FST protein binding to printed compounds – biochemical, small-molecule microarray, 635/667 nm fluorescence, primary screen (AID 1132); details: 635 nm fluorescence, higher = more signal
[14] = biological target: Fibroblast growth factor 2 (Homo sapiens) (UniProt P09038); assay: basic fibroblast growth factor binding to printed compounds – biochemical, small-molecule microarray, 635/667 nm fluorescence, primary screen (AID 1133); details: FGF2, fluorescence 635/667, higher = more signal
[15] = JC-1 mitochondrial potential readout, lung cancer cells – cell-based, A549, JC-1 fluorescence, basal, 24 h, 100 nL, profiling panel (AID 1138); details: higher = more signal;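 further: A549 lung adenocarcinoma cells under basal conditions with no added stimulus; test concentration not given here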
Lefty1 = Lefty1 protein binding to printed compounds – biochemical, small-molecule microarray, 635/667 nm fluorescence, primary screen (AID 1139); details: fluorescence 635/667, higher = more signal
[16] = tested on: wheat germ agglutinin (Triticum aestivum), Alexa647-labelled; assay: Alexa647-WGA lectin binding to printed small molecules – biochemical, small-molecule microarray, 635/667 nm fluorescence, artefact control for SMM control-protein annotation, profiling panel (AID 1140); details: WGA-A647 binding, 635 nm fluorescence, higher = more signal;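 further: score merges 667 nm feature emission with signal to noise over triplicate slides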
[17] = biological target: Luciferin 4-monooxygenase (Photinus pyralis) (UniProt P08659); assay: inhibition of purified Photinus pyralis luciferase – biochemical, luminescence, purified enzyme, 2006 set, primary screen (AID 1141); details: purified firefly luciferase, SteadyGlo luminescence, 30 min; higher = more signal, called active from +8 up or from −8 down;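 further: cell-free assay with purified firefly luciferase at 100 ng per well in PBS; test concentration not given here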
Chain of Luciferin 4-monooxygenase (Photinus pyralis) (P08659 whole entry, looked up): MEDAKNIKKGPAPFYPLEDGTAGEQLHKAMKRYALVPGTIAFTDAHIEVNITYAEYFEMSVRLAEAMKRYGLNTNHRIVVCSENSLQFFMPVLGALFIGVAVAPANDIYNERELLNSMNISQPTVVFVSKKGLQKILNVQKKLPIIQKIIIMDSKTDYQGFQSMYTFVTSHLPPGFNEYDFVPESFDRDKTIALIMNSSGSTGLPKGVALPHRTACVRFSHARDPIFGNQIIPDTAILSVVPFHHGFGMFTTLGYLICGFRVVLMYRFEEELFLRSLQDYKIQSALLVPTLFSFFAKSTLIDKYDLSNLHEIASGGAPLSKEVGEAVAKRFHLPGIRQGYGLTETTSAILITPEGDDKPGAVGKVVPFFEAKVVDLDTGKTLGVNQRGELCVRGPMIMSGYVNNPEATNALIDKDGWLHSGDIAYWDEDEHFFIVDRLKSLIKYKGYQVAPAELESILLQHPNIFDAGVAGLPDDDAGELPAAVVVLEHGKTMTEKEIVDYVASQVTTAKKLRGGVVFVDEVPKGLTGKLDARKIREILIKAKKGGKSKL

Chain of Focal adhesion kinase 1 (Homo sapiens) (Q05397 whole entry, looked up): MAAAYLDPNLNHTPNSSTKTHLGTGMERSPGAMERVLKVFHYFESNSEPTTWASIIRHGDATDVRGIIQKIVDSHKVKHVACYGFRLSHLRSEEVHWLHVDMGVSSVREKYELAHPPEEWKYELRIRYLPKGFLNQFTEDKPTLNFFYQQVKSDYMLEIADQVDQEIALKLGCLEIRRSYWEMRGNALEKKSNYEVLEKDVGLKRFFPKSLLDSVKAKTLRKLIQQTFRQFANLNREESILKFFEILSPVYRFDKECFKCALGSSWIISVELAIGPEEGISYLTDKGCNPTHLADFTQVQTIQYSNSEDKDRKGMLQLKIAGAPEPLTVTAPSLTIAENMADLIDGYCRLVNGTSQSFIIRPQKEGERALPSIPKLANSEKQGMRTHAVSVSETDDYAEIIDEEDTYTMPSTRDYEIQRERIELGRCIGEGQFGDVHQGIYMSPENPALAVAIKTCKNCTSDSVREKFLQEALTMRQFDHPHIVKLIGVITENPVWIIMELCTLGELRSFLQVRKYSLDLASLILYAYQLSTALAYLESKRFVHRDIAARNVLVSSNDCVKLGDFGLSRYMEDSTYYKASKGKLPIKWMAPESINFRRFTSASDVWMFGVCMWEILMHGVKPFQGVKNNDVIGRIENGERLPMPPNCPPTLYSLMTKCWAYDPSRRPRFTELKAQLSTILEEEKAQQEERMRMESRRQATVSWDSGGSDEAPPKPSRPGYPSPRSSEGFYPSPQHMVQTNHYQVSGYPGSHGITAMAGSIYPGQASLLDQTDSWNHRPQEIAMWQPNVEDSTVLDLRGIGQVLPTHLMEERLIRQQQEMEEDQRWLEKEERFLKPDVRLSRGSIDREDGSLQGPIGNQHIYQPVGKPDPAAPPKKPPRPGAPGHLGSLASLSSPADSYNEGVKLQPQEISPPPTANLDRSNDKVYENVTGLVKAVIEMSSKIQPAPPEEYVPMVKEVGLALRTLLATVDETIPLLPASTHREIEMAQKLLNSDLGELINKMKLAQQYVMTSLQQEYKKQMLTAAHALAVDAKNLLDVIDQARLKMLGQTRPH
Chain of Concanavalin-A (Canavalia ensiformis) (P02866 whole entry, looked up): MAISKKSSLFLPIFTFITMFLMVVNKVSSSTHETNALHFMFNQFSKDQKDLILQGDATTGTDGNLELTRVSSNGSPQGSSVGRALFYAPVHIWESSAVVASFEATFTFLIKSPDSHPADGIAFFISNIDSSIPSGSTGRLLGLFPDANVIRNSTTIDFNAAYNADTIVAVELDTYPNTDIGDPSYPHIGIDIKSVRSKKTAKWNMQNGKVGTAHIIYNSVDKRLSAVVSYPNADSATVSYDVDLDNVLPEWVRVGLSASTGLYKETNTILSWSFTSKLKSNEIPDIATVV
Chain of Fibroblast growth factor 2 (Homo sapiens) (P09038 whole entry, looked up): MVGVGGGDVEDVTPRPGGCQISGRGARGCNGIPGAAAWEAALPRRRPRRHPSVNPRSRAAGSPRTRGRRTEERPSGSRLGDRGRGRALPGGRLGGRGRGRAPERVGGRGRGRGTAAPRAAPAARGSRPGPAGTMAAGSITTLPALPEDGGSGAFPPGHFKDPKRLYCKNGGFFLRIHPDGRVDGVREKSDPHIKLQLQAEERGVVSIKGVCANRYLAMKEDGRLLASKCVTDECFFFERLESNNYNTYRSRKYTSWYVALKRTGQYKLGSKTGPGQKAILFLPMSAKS
Chain of Follistatin (Homo sapiens) (P19883 whole entry, looked up): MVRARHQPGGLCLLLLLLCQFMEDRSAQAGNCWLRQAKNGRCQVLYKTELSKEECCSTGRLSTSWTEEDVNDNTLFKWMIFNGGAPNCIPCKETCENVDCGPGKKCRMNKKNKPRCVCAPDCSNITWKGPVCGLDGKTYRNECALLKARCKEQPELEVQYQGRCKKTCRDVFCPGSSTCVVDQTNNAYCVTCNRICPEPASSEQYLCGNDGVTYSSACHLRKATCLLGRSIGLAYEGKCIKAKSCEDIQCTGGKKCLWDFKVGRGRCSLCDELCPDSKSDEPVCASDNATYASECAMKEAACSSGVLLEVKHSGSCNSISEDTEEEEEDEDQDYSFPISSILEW
Chain of Albumin (Bos taurus) (P02769 whole entry, looked up): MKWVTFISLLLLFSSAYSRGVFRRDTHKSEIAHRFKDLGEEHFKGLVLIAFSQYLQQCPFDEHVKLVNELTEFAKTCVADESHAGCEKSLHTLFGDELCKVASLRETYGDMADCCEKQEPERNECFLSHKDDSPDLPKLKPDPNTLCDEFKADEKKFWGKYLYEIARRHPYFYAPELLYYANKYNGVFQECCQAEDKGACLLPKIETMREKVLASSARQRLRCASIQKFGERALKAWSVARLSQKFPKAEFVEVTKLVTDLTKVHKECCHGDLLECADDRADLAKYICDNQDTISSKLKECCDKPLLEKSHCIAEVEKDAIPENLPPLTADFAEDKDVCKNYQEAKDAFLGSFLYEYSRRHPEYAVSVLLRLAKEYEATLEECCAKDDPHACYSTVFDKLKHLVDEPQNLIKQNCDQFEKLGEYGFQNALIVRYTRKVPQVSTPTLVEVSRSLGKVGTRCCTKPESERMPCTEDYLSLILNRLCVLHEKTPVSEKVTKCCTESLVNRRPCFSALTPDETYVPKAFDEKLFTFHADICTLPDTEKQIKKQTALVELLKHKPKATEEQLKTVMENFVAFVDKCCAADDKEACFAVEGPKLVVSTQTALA

Row | SMILES | composite z-score (Albumin (Bos taurus)) | composite Z-score [1] | composite z-score [2] | composite z-score [3] | composite z-score [4] | composite z-score [5] | composite z-score [6] | composite z-score (Sam68 (KHDRBS1)) | composite z-score [7] | composite z-score [8] | composite z-score [9] | composite z-score [10] | composite z-score [11] | composite z-score [12] | composite z-score [13] | composite z-score [14] | z-score [15] | composite z-score (Lefty1) | composite z-score [16] | z-score [17]
1 | CO[C@@H]1COC(=O)[C@H](CCSC)NC(=O)CC=C[C@@H](C)COC(=O)[C@@H]2CCCN2C(=O)CC=C[C@H]1C | -1.43 | 0.605 (inactive) | 0.0306 | -0.199 | -0.291 | -0.462 | -0.328 | 0.34 | 0.946 | -0.353 | 0.0289 | 0.258 | -0.702 | -1.13 | 0.779 | 0.889 | 0.215 | 1.15 | -1.37 | -0.0167 (inactive)
2 | COC(=O)[C@H](C)NC(=O)CCC1CC(OC(=O)NCc2cccc3ccccc23)CC2(CCCC(COC(=O)NCCOc3ccccc3)O2)O1 (stereo not given in full) | 0.445 | -0.0662 (inactive) | -0.0694 | -0.161 | 0.295 | 1.17 | 0.106 | 1.23 | -0.254 | 1.09 | 0.334 | 1.12 | 0.549 | 0.793 | 0.145 | -0.142 | -0.333 | 0.318 | 0.502 | 1.32 (inactive)
3 | CC(C)(C)N1C(=O)[C@H]2[C@H]3[C@H](O)[C@H](O)CC(=NNC(=O)OCc4ccccc4)[C@H]3CC[C@H]2C1=O | -0.316 | 0.175 (inactive) | -0.0071 | -0.075 | 0.158 | 0.447 | -0.0026 | 1.1 | 0.303 | 0.275 | 0.758 | 0.848 | 0.0507 | 1.03 | 0.963 | 0.491 | -1.08 | 1.43 | 0.525 | 0.944 (inactive)
4 | CC=CC1=C(CO)[C@H](O)[C@H]2O[C@H]2[C@@H]1O | -0.0712 | 0.0296 (inactive) | 0.213 | -0.141 | 0.17 | -0.394 | -0.599 | 0.269 | 0.753 | 0.0361 | 0.343 | 0.23 | -0.401 | -0.0599 | 0.937 | 0.45 | -0.537 | 0.911 | -0.0224 | -0.0811 (inactive)
5 | COC(=O)CC=C[C@@H](C)[C@@H](C=NOC(C)CN1CCCCc2nc(C)c(C)cc21)OC (stereo not given in full) | 0.276 | -0.472 (inactive) | 0.227 | -0.0439 | 0.301 | 0.043 | -0.0856 | 1.28 | 1.29 | 0.235 | 1.4 | 0.981 | 0.847 | 0 | 1.14 | 0.368 | 0.855 | 1.24 | 0.259 | -0.183 (inactive)
6 | COC(OC)[C@@H](C)[C@H](OC)[C@@H](C)[C@H](OC)c1ccccc1 | -0.355 | 0.273 (inactive) | -0.0647 | -0.15 | -0.552 | -0.729 | -0.266 | -1.16 | 0.473 | -0.18 | -0.504 | 0.104 | -0.043 | -0.353 | 0.144 | 0.142 | 2.15 | 0.253 | -0.0965 | -1.67 (inactive)
7 | COC(=O)CC=C[C@@H](C)[C@@H](C=NOC[C@@H](C)[C@H](OCc1ccccc1)C(C)C)NS(=O)(=O)c1ccc(C)cc1 | -1.05 | 0.216 (inactive) | -0.161 | -0.216 | -0.351 | -0.342 | 0.102 | -0.135 | 0.271 | -0.596 | 1.82 | -0.588 | -0.424 | -1.52 | 0.131 | 0.0249 | -0.48 | 0.329 | -1.57 | 0.419 (inactive)
8 | COc1ccc(OC[C@@H]2CC3[C@@H](c4ccc(Br)cc4)[C@H](C)CC[C@H]3C(=O)O2)cc1 (stereo not given in full) | 0.733 | -0.644 (inactive) | -0.023 | -0.18 | -0.117 | -0.037 | 0.196 | -0.218 | 0.584 | -0.758 | -1.08 | -0.291 | -0.0102 | 0.563 | 0.57 | 0.29 | -0.296 | 0.74 | 0.282 | 0.294 (inactive)
9 | CON=C(C)CCN1CCc2nc(-c3ccccc3)c(-c3ccccc3)cc2C1 | 0.633 | 0.837 (inactive) | -0.132 | -0.0829 | -0.153 | -0.556 | 0.0881 | -0.303 | 0.258 | 1.13 | -0.634 | -0.545 | -0.414 | 0.838 | 0.944 | 0.344 | 2.9 | 0.686 | 0.801 | 0.326 (inactive)
10 | COC(=O)C(C(=O)OC)C1CCCC(=O)C1 (stereo not given) | -0.0912 | 0.499 (inactive) | -0.0391 | -0.0694 | 0.381 | 0.214 | -0.205 | -0.0924 | 0.414 | 0.468 | 0.252 | 0.433 | 0.193 | 0.372 | 0.326 | 0.692 | -1.13 | 0.804 | 0.173 | 0.138 (inactive)
11 | COC(=O)[C@H](C)NC(=O)CC=C[C@@H](C)[C@@H]1C=C[C@H](O)[C@@H](CO)O1 | -0.453 | -0.0756 (inactive) | -0.0932 | -0.237 | -0.114 | -0.346 | -0.0681 | 0.457 | 1.33 | -0.174 | 0.0816 | 0.228 | -0.118 | -0.0588 | 1.14 | 1 | -0.142 | 1.39 | -0.28 | 0.374 (inactive)
12 | CCOC(=O)NN=C1C[C@@H](O)[C@@H](O)[C@@H]2[C@@H]3C(=O)N(c4ccc(F)cc4F)C(=O)[C@@H]3CC[C@H]12 | 0.123 | -0.623 (inactive) | -0.0879 | -0.107 | -0.0212 | 0.0971 | 0.0173 | 0.108 | 0.529 | 0.0692 | 0.142 | 0.301 | -0.0292 | 0.233 | 0.515 | 0.577 | -0.778 | 0.449 | 0.161 | 1.18 (inactive)
13 | CCN1C(=O)[C@H]2[C@H]3[C@H](O)[C@H](O)CC(=NNC(=O)OCc4ccccc4)[C@@H]3CC[C@H]2C1=O | 0.489 | -0.45 (inactive) | -0.0647 | -0.14 | -0.289 | 0.917 | -0.314 | -0.327 | -0.0079 | 0.145 | 0.545 | -0.513 | -0.116 | 0.315 | 0.0633 | -0.0789 | 0.207 | 0.066 | 0.128 | 0.248 (inactive)
14 | CC(C)=NO[C@H](C)c1cn([C@@H]2COC[C@H]2O)nn1 | 0.392 | -0.679 (inactive) | 0.0694 | -0.147 | 0.0793 | 0.0027 | 0.191 | 0.317 | 0.655 | 0.139 | 0.106 | 0.661 | 0.335 | 0.187 | 0.349 | 0.594 | 0.027 | 0.718 | -0.038 | 0.0821 (inactive)
15 | CC(C)(C)N1C(=O)[C@H]2[C@H]3[C@H](O)[C@H](O)CC(=NOC[C@@H](O)COCc4ccco4)[C@H]3CC[C@H]2C1=O | 0.383 | -0.0443 (inactive) | -0.128 | -0.117 | 0.282 | 0.327 | 0.72 | 0.396 | 0.479 | 0.315 | 0.606 | 0.237 | -0.136 | 0.0824 | -0.22 | 0.249 | 0.0624 | -0.0429 | 0.495 | -0.011 (inactive)
